In general, AC50 refers to the concentration at which the activity in the assay is half-maximal.

Test [1] in a line: BSK_CASM3C_SRB: Viability Assessment in the BioMAP Diversity Plus: CASM3C Assay (AID 2283050).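 Also: cells exposed to compound for 24 h.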 Particulars: primary human coronary artery smooth muscle cells.
Read-out in test [2]: Thrombomodulin, THBD (gene 7056)
The test is described as follows: BSK_CASM3C_Thrombomodulin: BioMAP Diversity Plus: CASM3C Assay for Thrombomodulin Biomarker Activity (AID 2283051).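 Also: thrombomodulin protein level measured by ELISA 24 h after dosing.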 Particulars: primary human coronary artery smooth muscle cells; actives raise or lower the signal.

Read-out in test [3]: Tissue Factor, F3 (gene 2152)
In words: BSK_CASM3C_TissueFactor: BioMAP Diversity Plus: CASM3C Assay for Tissue Factor Biomarker Activity (AID 2283052).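 Also: cell surface tissue factor protein level read by ELISA.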 Particulars: primary human coronary artery smooth muscle cells; actives raise or lower the signal.

Read-out in test [4]: Interferon-gamma inducible Protein 10 (IP10), CXCL10 (gene 3627)
The test is described as follows: BSK_hDFCGF_IP10: BioMAP Diversity Plus: hDFCGF Assay for Interferon-gamma inducible Protein 10 (IP10) Biomarker Activity (AID 2283053). Particulars: primary human foreskin fibroblasts; actives raise or lower the signal. The essentials: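 Cells: human dermal foreskin fibroblasts. Exposure: 24 h post-dosing. Detection: IP-10 ELISA, with values expressed against DMSO controls and fitted in both directions.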

Read-out in test [5]: Urokinase-type plasminogen activator receptor (uPAR), PLAUR (gene 5329)
In words: BSK_CASM3C_uPAR: BioMAP Diversity Plus: CASM3C Assay for Urokinase-type plasminogen activator receptor (uPAR) Biomarker Activity (AID 2283054).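 Also: cell-surface uPAR protein level quantified by ELISA.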 Particulars: primary human coronary artery smooth muscle cells; actives raise or lower the signal.

Read-out in test [6]: Vascular cell adhesion molecule 1 (VCAM1), VCAM1 (gene 7412)
The test is described as follows: BSK_CASM3C_VCAM1: BioMAP Diversity Plus: CASM3C Assay for Vascular cell adhesion molecule 1 (VCAM1) Biomarker Activity (AID 2283055).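 Also: VCAM-1 protein level quantified by ELISA on the cells.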 Particulars: primary human coronary artery smooth muscle cells; actives raise or lower the signal.

Read-out in test [7]: Collagen III, COL3A1 (gene 1281)
The test is described as follows: BSK_hDFCGF_CollagenIII: BioMAP Diversity Plus: hDFCGF Assay for Collagen III Biomarker Activity (AID 2283056). Particulars: primary human foreskin fibroblasts; actives raise or lower the signal. The essentials:
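Cells: human foreskin fibroblasts, primary. Dosing followed by 24 h incubation, then ELISA for collagen III. Both increases and decreases scored relative to DMSO.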

Read-out in test [8]: Epidermal growth factor receptor (EGFR), EGFR (gene 1956)
In words: BSK_hDFCGF_EGFR: BioMAP Diversity Plus: hDFCGF Assay for Epidermal growth factor receptor (EGFR) Biomarker Activity (AID 2283057). Particulars: primary human foreskin fibroblasts; actives raise or lower the signal. The essentials: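 Dosing human primary skin fibroblasts, then measuring surface EGFR by ELISA at 24 h, gives the endpoint; gains and losses relative to DMSO were fitted in both directions.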

Read-out in test [9]: Interleukin-8 (IL8), CXCL8 (gene 3576)
The test is described as follows: BSK_hDFCGF_IL8: BioMAP Diversity Plus: hDFCGF Assay for Interleukin-8 (IL8) Biomarker Activity (AID 2283058). Particulars: primary human foreskin fibroblasts; actives raise or lower the signal. The essentials:
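IL-8 levels from compound-treated primary human fibroblasts were read by ELISA at 24 h, with DMSO serving as baseline for bidirectional fitting.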

Test [10] in a line: BSK_hDFCGF_Proliferation: Cell Proliferation Assessment in the BioMAP Diversity Plus: hDFCGF Assay (AID 2283059).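 Also: curves fitted for both rise and fall of signal versus DMSO baseline.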 Particulars: primary human foreskin fibroblasts. An outline of the steps:
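Primary human foreskin fibroblasts, sub-confluent; […]; 10% TCA fix, 0.1% SRB stain, A560 total protein. Gain/loss fitted bidirectionally vs DMSO control.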

Read-out in test [11]: Macrophage colony-stimulating factor (MCSF), CSF1 (gene 1435)
The test is described as follows: BSK_hDFCGF_MCSF: BioMAP Diversity Plus: hDFCGF Assay for Macrophage colony-stimulating factor (MCSF) Biomarker Activity (AID 2283060). Particulars: primary human foreskin fibroblasts; actives raise or lower the signal. The essentials:
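M-CSF levels, determined by ELISA, are taken at 24 h after dosing human skin fibroblasts. Responses in either direction are fitted with DMSO serving as the baseline.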

Test [12] in a line: BSK_hDFCGF_SRB: Viability Assessment in the BioMAP Diversity Plus: hDFCGF Assay (AID 2283061).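 Also: cells exposed to compound for 24 h before the read.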 Particulars: primary human foreskin fibroblasts. The essentials: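 Cells were dosed with test chemical, cultured 24 h, fixed with 10% TCA, then stained with 0.1% SRB and read at 560 nm. The fibroblasts were human foreskin primary cells, and DMSO served as baseline.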
Read-out in test [13]: TIMP metallopeptidase inhibitor 1 (TIMP1), TIMP1 (gene 7076)
The test is described as follows: BSK_hDFCGF_TIMP1: BioMAP Diversity Plus: hDFCGF Assay for TIMP metallopeptidase inhibitor 1 (TIMP1) Biomarker Activity (AID 2283062). Particulars: primary human foreskin fibroblasts; actives raise or lower the signal. An outline of the steps:
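Fibroblasts from human foreskin are treated with test chemical and harvested at 24 h. TIMP-1 is quantified by ELISA, and gain or loss of signal is scored against DMSO.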

Read-out in test [14]: Monokine induced gamma interferon (MIG), CXCL9 (gene 4283)
In words: BSK_hDFCGF_MIG: BioMAP Diversity Plus: hDFCGF Assay for Monokine induced gamma interferon (MIG) Biomarker Activity (AID 2283063). Particulars: primary human foreskin fibroblasts; actives raise or lower the signal. The essentials:
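MIG signal, determined by ELISA, reflects 24 h chemical exposure of human skin primary fibroblasts. DMSO serves as negative control and baseline.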

Read-out in test [15]: Matrix Metallopeptidase 1 (MMP1), MMP1 (gene 4312)
The test is described as follows: BSK_hDFCGF_MMP1: BioMAP Diversity Plus: hDFCGF Assay for Matrix Metallopeptidase 1 (MMP1) Biomarker Activity (AID 2283064). Particulars: primary human foreskin fibroblasts; actives raise or lower the signal. An outline of the steps: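 Human foreskin fibroblasts exposed to chemical for 24 h; MMP1 detected by ELISA, with DMSO as baseline for bidirectional fitting.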

Read-out in test [16]: Vascular cell adhesion molecule 1 (VCAM1), VCAM1 (gene 7412)
In words: BSK_hDFCGF_VCAM1: BioMAP Diversity Plus: hDFCGF Assay for Vascular cell adhesion molecule 1 (VCAM1) Biomarker Activity (AID 2283065). Particulars: primary human foreskin fibroblasts; actives raise or lower the signal. An outline of the steps:
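Cells are dosed, cultured for 24 h, then VCAM-1 is quantified by ELISA; signal increases and decreases are both fitted relative to DMSO.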

Read-out in test [17]: Plasminogen activator inhibitor-1 (PAI1), SERPINE1 (gene 5054)
In words: BSK_hDFCGF_PAI1: BioMAP Diversity Plus: hDFCGF Assay for Plasminogen activator inhibitor-1 (PAI1) Biomarker Activity (AID 2283066). Particulars: primary human foreskin fibroblasts; actives raise or lower the signal. An outline of the steps:
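Fibroblasts from human foreskin were treated with test chemical. After 24 h, PAI-1 was measured by ELISA. Activity was fitted in both directions relative to DMSO.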

Read-out in test [18]: Intercellular Adhesion Molecule 1 (ICAM1), ICAM1 (gene 3383)
In words: BSK_KF3CT_ICAM1: BioMAP Diversity Plus: KF3CT Assay for Intercellular Adhesion Molecule 1 (ICAM1) Biomarker Activity (AID 2283067). Particulars: primary human keratinocytes with fibroblasts; actives raise or lower the signal. The essentials:
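Dose the keratinocyte/fibroblast co-culture, wait 24 h, measure ICAM-1 by ELISA, then fit increases or decreases against DMSO. Cytotoxicity is checked in parallel cultures by SRB total-protein staining.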

Read-out in test [19]: Interferon-gamma inducible Protein 10 (IP10), CXCL10 (gene 3627)
The test is described as follows: BSK_KF3CT_IP10: BioMAP Diversity Plus: KF3CT Assay for Interferon-gamma inducible Protein 10 (IP10) Biomarker Activity (AID 2283068). Particulars: primary human keratinocytes with fibroblasts; actives raise or lower the signal. An outline of the steps:
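In a primary skin co-culture of keratinocytes and fibroblasts, IP-10 is quantified by ELISA at 24 h after dosing. SRB staining of parallel wells monitors overt toxicity. Curves are fitted both directions against DMSO.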

A short description of test [20]: BSK_KF3CT_SRB: Viability Assessment in the BioMAP Diversity Plus: KF3CT Assay (AID 2283069).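 Also: fitted for both signal gain and loss against DMSO baseline.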 Particulars: primary human keratinocytes with fibroblasts. An outline of the steps:
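Overt cytotoxicity is assessed as total protein by sulforhodamine B staining in parallel human skin co-cultures at 24 h after dosing. DMSO serves as negative control and baseline.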

Calls of active or inactive are those of the source. The calls were made as follows: active = hit-call score of the fitted dose curve at least 0.9, where 1 is the maximum; inactive = score below 0.9.

For the compound `Nc1cccc(N)n1`, the outcome in [1], in test [2], in test [3], in test [4], in [5] and in test [6] was inactive. The result in test [7], in [8], in [9], in [10], in test [11] and in test [12] was inactive. Further, the result in test [13], in [14], in [15], in [16], in [17] and in test [18] was inactive. The result in [19] and in test [20] was inactive.

On to `CC(C)[N+](C)(CCOC(=O)C1c2ccccc2Oc2ccccc21)C(C)C`, for which the outcome in test [1], in test [2], in test [3], in test [4], in test [5] and in [6] was inactive. Moreover, the result in test [7], in [8], in [9], in [11], in test [12] and in [13] was inactive. Besides, the outcome in [14], in test [15], in test [16], in test [17], in test [18] and in test [19] was inactive. Moreover, in [20], the result was inactive. For the same compound, in [10], the AC50 is 0.471 µM (active).

In the case of `CCN1CN(CC)CN(CC)C1`, the result in test [1], in [2], in test [3], in test [4], in test [5] and in [6] was inactive. The outcome in test [7], in [8], in [9], in test [10], in [11] and in test [12] was inactive. For the same compound, the outcome in test [13], in test [14], in test [15], in test [16], in test [17] and in test [18] was inactive. Besides, the outcome in [19] and in test [20] was inactive.

Regarding `CC1(C)CC(O)CC(C)(C)N1[O]`, the outcome in test [1], in test [2], in [3], in test [4], in [5] and in test [6] was inactive. In addition, the result in test [7], in test [8], in test [9], in test [10], in [11] and in [12] was inactive. The outcome in test [13], in [14], in [15], in [16], in test [17] and in test [18] was inactive. For the same compound, the outcome in [19] and in [20] was inactive.

Take `CCCCCCCCCCCC(C)=O`: the AC50 in test [1] is 20 µM (active); in [3], 0.82 µM (active); in test [5], 20 µM (active). Moreover, the result in test [2], in test [4], in test [6], in test [7], in test [8] and in test [9] was inactive. Also, the outcome in test [11], in test [12], in test [13], in [14], in test [15] and in [16] was inactive. Besides, the result in [17], in test [18], in [19] and in test [20] was inactive.

As to `CC(C)C(=O)OCCc1ccccc1`, the result in [1], in [2], in test [3], in test [4], in [5] and in [6] was inactive. For the same compound, the result in [7], in test [8], in test [9], in [10], in [11] and in test [12] was inactive. Moreover, the result in [13], in test [14], in [15], in [16], in test [17] and in test [18] was inactive. For the same compound, the result in test [19] and in test [20] was inactive.
